Measurements: PubChem BioAssay AID1851 (National Center for Advancing Translational Sciences (NCATS), 2009)
Screen size: about 16,000 compounds; about 4,000 (25%) were called active. Not shown: some 26% with an inconclusive outcome. The call rests on the fitted dose curve; in most records, active means well fitted curve in the direction sought with a large enough effect; inconclusive means small, poorly fitted or top-dose-only effect, or effect the other way; inactive means no such curve, though single readings can be large or run the other way. Not all results are given here.

molecular target: Cytochrome P450 2C9 (Homo sapiens) (UniProt P11712); experiment: Cytochrome panel assay with activity outcomes; conditions: recombinant CYP, pro-luciferin dealkylation, luminescence, p450-cyp2c9; series mostly up to 57.1 µM
On the % scale 0 is the no-effect control and ±100 the full control effect.

Sequence of Cytochrome P450 2C9 (Homo sapiens) (P11712 whole entry, looked up): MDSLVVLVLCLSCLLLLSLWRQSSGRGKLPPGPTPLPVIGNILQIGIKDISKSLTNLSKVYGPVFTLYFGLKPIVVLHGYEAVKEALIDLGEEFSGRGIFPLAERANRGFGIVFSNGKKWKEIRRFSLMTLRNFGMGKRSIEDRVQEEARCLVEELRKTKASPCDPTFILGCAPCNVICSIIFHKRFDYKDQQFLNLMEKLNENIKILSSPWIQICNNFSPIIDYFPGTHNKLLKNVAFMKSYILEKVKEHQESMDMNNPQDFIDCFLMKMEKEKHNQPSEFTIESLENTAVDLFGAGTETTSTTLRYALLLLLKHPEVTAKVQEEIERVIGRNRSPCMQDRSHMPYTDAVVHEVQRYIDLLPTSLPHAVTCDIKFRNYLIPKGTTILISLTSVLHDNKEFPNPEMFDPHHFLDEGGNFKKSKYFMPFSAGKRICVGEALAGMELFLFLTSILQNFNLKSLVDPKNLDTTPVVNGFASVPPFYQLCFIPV

Compound | AC50 | activity, negative = inhibition
Cc1ccc(S(=O)(=O)N[C@H]2COC(=O)C/C=C\[C@@H](C)[C@H](NS(=O)(=O)c3ccc(C)cc3)COC(=O)[C@H](C)NC(=O)C/C=C\[C@H]2C)cc1 |  | 15.4% [at 11.4 µM] (inactive)
O=C(NCCCN1CCCC1=O)Nc1ccc(F)c(Cl)c1 | inactive | 
CN(C(=S)Nc1ccccc1F)C1(c2ccccc2Cl)CCCCC1=O (centres undefined) | 17.8 µM (active) | 
COc1ccc(CCNc2cc(-c3ccccc3)nc3ncnn23)cc1 | 5.62 µM (active) | 
Cc1ccc(S(=O)(=O)N(CCCN2CCCC2=O)Cc2cc3c(C)ccc(C)c3[nH]c2=O)cc1 | 3.16 µM (active) | 
Cc1ncsc1C(=O)N1N=C2/C(=C/c3ccccc3)CCCC2C1c1ccccc1 (centres undefined) | 2.82 µM (active) | 
COc1ccccc1C(=O)O/N=C1/CCCc2c1ccc(OC)c2[N+](=O)[O-] | 12.6 µM (active) | 
CC(C)(C)NCC[C@@H](O)c1cc(C(F)(F)F)nc2c(C(F)(F)F)cccc12 |  | 3.88% [at 11.4 µM] (inactive)
CCc1ccc(N/C(SCc2ccccc2C)=C(/C#N)C(=O)NCc2ccco2)cc1 | 3.16 µM (active) | 
O=C(CSc1nnnn1-c1ccccc1)NCc1cccs1 | inactive | 
Cc1occc1C(=O)NNC(=O)c1ccc(F)cc1 | inactive | 
CN(C)CCOC(=O)C1(c2ccccc2)CCOCC1 | inactive | 
COc1ccc(OC)c2[nH]c(=O)c(CCNS(=O)(=O)c3ccc(Cl)cc3)cc12 | 2.24 µM (active) | 
CC1CCc2cc(F)ccc2N1C(=O)CSc1nnc2c(n1)[nH]c1ccc(F)cc12 (centres undefined) | 1.78 µM (active) | 
COC(=O)N1CCC2(CCN(Cc3nccs3)CC2)CC1 | inactive | 
COc1cnc(NS(=O)(=O)c2ccc(N)cc2)nc1 | inactive | 
CCCNC(=O)OC[C@@H]1O[C@H](CCO/N=C\c2ccc(C(=O)N3[C@H](c4ccc(C)cc4)[C@@H](C)CC[C@H]3C(=O)OC)cc2)C=C[C@@H]1Oc1ccc(OC)cc1 | 3.98 µM (active) | 
S[C@@H]1CCCN(Cc2ccccc2)C1 |  | -2.17% [at 11.4 µM] (inactive)
NCCCCCC(=O)O | inactive | 
CC(=O)N1CCC[C@@]2(CCN(c3ncccn3)C2)C1 | inactive | 
COc1ccc(C(=O)NC(=S)NC(C)(C)C)cc1Br | 10 µM (active) | 
COCCNC(=O)CCn1c(=O)oc2ccccc21 | inactive | 
CNC(=O)Oc1ccc2c(c1)[C@@]1(C)CCN(C)[C@@H]1N2C | inactive | 
COC(=O)Cn1c(CN(Cc2ccccc2)Cc2ccccc2)nc2c1c(=O)[nH]c(=O)n2C | 14.1 µM (active) | 
